We go through 39 molecules from PubChem BioAssay (EPA / NIEHS).

The source holds several records for some structures; these can differ, active in one and inactive in another. Calls of active or inactive are those of the source. Rule for the calls: active = hit-call score of the fitted dose curve at least 0.9, where 1 is the maximum; inactive = score below 0.9.

Usually AC50 stands for the midpoint of the concentration-response curve, whichever way the signal moves.

The target of the assay is Transcription factor E2F1 (Homo sapiens) (UniProt Q01094). The experiment in a line: ATG_E2F_CIS: Attagene CIS-FACTORIAL HepG2 Assay for human E2F Transcription Factor 1 (AID 2282935). Conditions: HepG2 Attagene cis-reporter, E2F reporter RNA transcripts; actives raise or lower the signal. On the procedure: ATG_CIS is a cell-based, multiplexed-readout assay that uses HepG2, a human liver cell line, with measurements taken at 24 hours after chemical dosing in a 24-well plate.ATG_E2F_CIS is one of 52 assay component(s) measured or calculated from the ATG_CIS assay. It is designed to make measurements of mRNA induction, a form of inducible reporter, as detected with fluorescence intensity signals by Reverse transcription polymerase chain reaction (RT-PCR) and Capillary electrophoresis technology.Data from the assay component ATG_E2F_CIS was analyzed into 1 assay endpoint. This assay endpoint, ATG_E2F_CIS, was analyzed with bidirectional fitting relative to DMSO as the negative control and baseline of activity. Using a type of inducible reporter, measures of mRNA for gain or loss-of-signal activity can be used to understand the reporter gene at the transcription factor-level as they relate to the gene E2F1. Furthermore, this assay endpoint can be referred to as a primary readout, because this assay has produced multiple assay endpoints where this one serves a reporter gene function. To generalize the intended target to other relatable targets, this assay endpoint is annotated to the dna binding intended target family, where the subfamily is E2F transcription factor.
Sequence of Transcription factor E2F1 (Homo sapiens) (Q01094 whole entry, looked up): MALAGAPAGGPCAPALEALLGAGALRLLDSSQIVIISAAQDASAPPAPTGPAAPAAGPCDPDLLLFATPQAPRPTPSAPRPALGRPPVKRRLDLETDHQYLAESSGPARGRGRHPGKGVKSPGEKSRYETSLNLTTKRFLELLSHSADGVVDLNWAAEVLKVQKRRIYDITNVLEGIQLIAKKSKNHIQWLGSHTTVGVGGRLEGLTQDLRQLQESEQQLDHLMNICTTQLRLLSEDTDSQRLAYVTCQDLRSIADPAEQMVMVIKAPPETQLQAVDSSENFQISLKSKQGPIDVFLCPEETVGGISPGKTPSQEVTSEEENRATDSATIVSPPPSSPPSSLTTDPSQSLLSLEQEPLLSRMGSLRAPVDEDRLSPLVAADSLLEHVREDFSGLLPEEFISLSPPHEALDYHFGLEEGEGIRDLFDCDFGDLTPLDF
Human liver HepG2 cells are transiently transfected with multiple reporter transcription units (MRTUs) in 6-well plates using FuGene 6 reagent (Roche; 3 ml FuGene/1 mg DNA). The MRTU constructs are regulated by a cis-regulating element (promoter). […] A major difference between the CIS and TRANS system is that in CIS activities of endogenous TFs are measured, whereas the TRANS assay evaluates changes in activities of exogenous, chimeric NR-Gal4 proteins. […] At the end of 24 hour incubation, total RNA was isolated using TriZol reagent (Invitrogen). The isolated RNA is then reverse-transcribed using oligo(dT) primer and Mo-MLV reverse transcriptase (Invitrogen) with DNAse I (Ambion) treatment for 30 min. The one-tenth of the produced cDNA was amplified by PCR using Taq DNA polymerase (Invitrogen) and two reporter sequence-specific primers. The PCR products were fluorescently labeled by primer extension with 6-arboxyfluorescein (6-FAM) 5'-labeled reporter sequence-specific primer (2 min at 95 C, 20 s at 68 C and 10 min at 72 C) and these products were digested with 5U of HpaI (New England Biolabs) for 2h at 37 C. The fragments were purified using Qiaquick PCR columns (Qiagen), analyzed on an ABI 3130xL genetic analyzer (Applied Biosystems) with peak positions identified by using a set of X-rhodamine (ROX)-labeled MapMarker1000 molecular weight standards (BioVentures). The raw capillary electrophoresis data was processed using Attagraph software (Attagene).
`CC(=O)Oc1c(C)c(C)c2c(c1C)CC[C@@](C)(CCC[C@H](C)CCC[C@H](C)CCCC(C)C)O2`: the molecule was called inactive.

Consider `O=C(O)c1cccc(Cl)n1`, for which the outcome was inactive.

On to `[Cl][Dy]([Cl])[Cl]`, for which the outcome was inactive.

As to `CC(=O)OC(C)(C)C1CC=C(C)CC1` (stereo not given), the molecule was classed as inactive.

Regarding `CCCCOCCOCCOCCO`, the call was inactive.

For the molecule `CC(O)CNCC(C)O` (stereo not given), the call was inactive.

On to `CC(C)(C)c1cccc(O)c1`, for which the molecule was called inactive.

For `COC(=O)C(C)Oc1ccc(Oc2ncc(C(F)(F)F)cc2Cl)cc1` (stereo not given), the result was inactive.

Turning to `CC(=O)c1ccc(C)cc1`, the call was inactive.

On to `CC(C)(CO)CO`, for which the result was inactive.

Regarding `CC(=O)N(C)C`, the call was inactive.

Turning to `c1ccc(OCCOc2ccccc2)cc1`, the call was inactive.

Consider `CC(CO)(CO)[N+](=O)[O-]`, for which the call was inactive.

Turning to `CCOC(=O)C(=O)OCC`, the molecule was classed as inactive.

Turning to `O=C(O)c1cc2ccccc2cc1O`, the molecule was classed as inactive.

As for `CCCCCCOC(C)=O`, the result was inactive.

In the case of `O=S(=O)(O)CCCN1CCOCC1`, the molecule was classed as inactive.

On to `Cc1ccncc1`, for which the outcome was inactive.

`C1=COCCC1`: the molecule was classed as inactive.

Turning to `CCCCC1CCCCC(=O)O1` (stereo not given), the outcome was inactive.

Turning to `CCCCCCC(C)O` (stereo not given), the call was inactive.

Regarding `CC/C=C\C#N`, the molecule was called inactive.

`C#C[C@]1(O)CC[C@H]2[C@@H]3CCc4cc(O)ccc4[C@H]3CC[C@@]21C`: the molecule was called inactive and the AC50 was 60.4 µM (active).

Turning to `O=C1CCCCCCCCCCCC(=O)OCCO1`, the result was inactive.

Take `CC1(C)[C@H](C=C(Cl)Cl)[C@H]1C(=O)OCc1cccc(Oc2ccccc2)c1`: the outcome was inactive.

Consider `CC(C)=CC(=O)O`, for which the molecule was called inactive.

On to `CN(C)c1ccc(C=O)cc1`, for which the result was inactive.

Regarding `CCCOC(=O)CC`, the molecule was called inactive.

On to `COC(=O)c1cccc(C(=O)OC)c1`, for which the molecule was called inactive.

On to `CC(C)CCCC(C)(C)O`, for which the outcome was inactive.

Turning to `C=CC(O)CCCCC` (stereo not given), the molecule was called inactive.

Take `CC=CC(=O)C1=C(C)C=CCC1(C)C`: the molecule was called inactive.

For `CCCCCCCOC(C)=O`, the molecule was classed as inactive.

Turning to `C=CCCCCCCCCC(=O)OCC`, the molecule was called inactive.

Consider `C=CC(C)(CCC=C(C)C)OC(=O)CC` (stereo not given), for which the result was inactive.

In the case of `O=C(OCc1ccccc1)c1ccccc1O`, the call was inactive.

Turning to `CC(C)=CCCC(C)=CC(=O)O`, the call was inactive.

`CCCCCCCCCCCCOCCOS(=O)(=O)O`: the result was inactive.

Consider `CCCc1ccc(O)cc1`, for which the result was inactive.
